This is a sample that favours compounds with a hit; in the whole collection about 4.5% have one here.
ssDAF12 agonist: S. stercoralis DAF-12 activation, primary screen. HEK293 ssDAF-12/GRIP1 lit1-tk-luc reporter, luminescence; % of 3 µM dafachronic acid response. activation, % at 6.8 µM. 370,000 compounds, 1% hits;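 active means activation above the mean over all tested compounds plus 3 SD, cut at about 0.9% in these data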
DAX1 inh-1: NR0B1 (DAX1) inhibition. P51843. AID 504766. 340,000 compounds, 0.99% hits. HEK293 Gal4-DAX1 luciferase reporter, luminescence. inhibition, % at 6.75 µM;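 active means inhibition above the mean over all tested compounds plus 3 SD, cut at about 4.2% in these data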;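 further: inhibition shows as a rise in luminescence from relieved DAX1 repression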
Target sequence (P51843 207-470 limits assumed): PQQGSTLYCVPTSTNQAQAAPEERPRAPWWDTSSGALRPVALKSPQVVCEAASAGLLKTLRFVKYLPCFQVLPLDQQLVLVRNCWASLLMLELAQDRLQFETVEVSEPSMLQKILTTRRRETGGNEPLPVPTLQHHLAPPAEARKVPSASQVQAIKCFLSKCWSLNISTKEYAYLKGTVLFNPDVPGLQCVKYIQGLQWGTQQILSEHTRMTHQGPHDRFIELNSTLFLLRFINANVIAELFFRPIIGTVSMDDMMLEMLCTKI
FXN GAA850 act: activators of GAA850 frataxin (FXN) promoter. HEK293 lucGAA850 FXN promoter luciferase reporter, 24 h; percent of 10 µM SAHA response. activation, % at 6 µM. 360,000 compounds, 0.56% hits. AID 540364;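 active means activation above the average of all compounds screened plus 3 SD, cutoff fixed separately per campaign, cut at about 7.5% in these data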
hcDAF12 agonist: H. contortus DAF-12 activation, primary screen. HEK293 hcDAF-12 lit1-tk-luc reporter, luminescence; 0% DMSO, 100% Δ7-dafachronic acid. activation, % at 6.8 µM. 370,000 compounds, 1.4% hits. AID 652067;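 active means activation above the mean of all tested compounds plus 3 SD, cut at about 5.5% in these data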
hgDAF12 agonist: activates the H. glycines DAF-12 receptor ligand-binding domain; HEK293 GAL4-hgDAF12 UAS-luciferase reporter, agonist luminescence; normalized to butyrate control; activation, % at 6.8 µM; 370,000 compounds, 1.8% hits;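 active means activation above a cutoff set at the mean of all screened compounds plus 3 SD, cut at about 10% in these data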
DAX1 inh-2: DAX1 (NR0B1) inhibition, primary screen. HEK293T StAR-luciferase reporter, SF-1/DAX-1 repression relief. inhibition, % at 6.8 µM. 370,000 compounds, 1.1% hits;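 active means inhibition above the mean over all tested compounds plus 3 SD, cut at about 3.6% in these data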;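 further: higher inhibition means more luminescence from relief of DAX-1 repression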
Of the large screens only hits and unclear results are named; the others gave an inactive call; ! = a repeat was not active.

CC(C)Oc1ccc(C2NC(=O)c3ccccc3O2)cc1 (stereo unspecified)	DAX1 inh-1 4.4
CCOc1ccc(CCNC(=O)c2cc(C)nc3ccccc23)cc1OCC	none
O=C(Nc1nccs1)c1ccc(Br)o1	hcDAF12 agonist 5.8
CN(C)C(=O)CN1C(=O)NC2(CCCc3ccccc32)C1=O (stereo unspecified)	none
O=C1C(C=NCCCn2ccnc2)=C(O)c2ccccc21	none
COc1ccc(-c2cnc3ccccc3n2)cc1NC(=O)CNC(=O)c1ccccc1	ssDAF12 agonist 1.2
O=C(CSc1nc2ccccc2s1)N1CCCCC1	hgDAF12 agonist 12
O=C(O)C1CC=CCC1C(=O)Nc1ccccc1C(=O)N1CCN(c2ccc(Cl)cc2)CC1 (stereo unspecified)	none (no result: DAX1 inh-1)
CCCc1cc(=O)[nH]c(SCCN2C(=O)c3ccccc3C2=O)n1	DAX1 inh-1 5.5
O=C(NCC(=O)N(CC1CCCO1)C(C(=O)NC1CCCCC1)c1cccnc1)c1cccs1 (stereo unspecified)	DAX1 inh-1 5.0
CN1Cc2c(N3CCOCC3)nc3sc(C#N)c(N)c3c2CC1(C)C	DAX1 inh-1 5.4
Cn1cccc1/C=N/NC(=O)c1ccncc1	hcDAF12 agonist 6.2 (no result: DAX1 inh-1)
O=C(/C=C/c1ccc([N+](=O)[O-])cc1)c1ccco1	none
CCOC(=O)N/N=C/c1ccc(F)cc1F	ssDAF12 agonist 1.0
CCCC1CCC2(CCC(=O)N2CCO)CC1 (stereo unspecified)	none (no result: DAX1 inh-1, FXN GAA850 act)
COc1cccc(NC(=O)c2ccc(NC(=O)C(C)(C)C)cc2)c1	none
O=C(c1csc2c1CCCC2)N1CCN(c2ccccc2)CC1	ssDAF12 agonist 1.1
NC(=O)c1cc2ccc(O)cc2oc1=Nc1ccccc1	hgDAF12 agonist 12
CN(CCOC(=O)CC1C=CCC1)C1CN(Cc2cn(Cc3ccccc3Cl)nn2)S(=O)(=O)C1 (stereo unspecified)	none (no result: DAX1 inh-1, FXN GAA850 act)
CCOC(=O)c1c(CN2CCOCC2)n(-c2ccccc2)c2cc(Br)c(O)c(CN(C)C)c12	none
O=C(Nc1ncc([N+](=O)[O-])s1)c1cccs1	DAX1 inh-2 4.3!
O=C(Nc1ccccc1)c1cnc2n(c1=O)CCS2	hcDAF12 agonist 6.1
O=C(C[n+]1cc(-c2ccc(F)cc2)n2c1CCC2)c1cccs1	DAX1 inh-1 6.7
CCOC(=O)[C@]12CCCC3=C1N(CCC3)C(=O)[C@@H](CC(=O)NCCCCc1ccccc1)C2	none (no result: DAX1 inh-1, FXN GAA850 act)
CCOC(=O)c1cc(-c2ccc(Cl)cc2)nc2c1c(=O)[nH]c(=O)n2CCOC	none
CCN1CCN(C(=O)c2ccc(Cl)c(S(=O)(=O)N(C)c3ccccc3)c2)CC1	DAX1 inh-1 6.0
O=C(CSc1nnc(COc2ccc(Cl)cc2)n1Cc1ccco1)Nc1cccc2ccccc12	none (no result: DAX1 inh-1, FXN GAA850 act)
Cc1cc(N/N=C/c2ccncc2)nc2ccccc12	DAX1 inh-2 3.9
CN(C)c1cccc2c1c(NC(=O)Nc1ccccc1)nn2C	DAX1 inh-1 4.3
N[C@H](C(=O)N[C@@H](Cc1ccccc1)C(=O)N1CCC2CCN(S(=O)(=O)c3ccccc3)CC21)c1ccccc1 (stereo partly specified)	hgDAF12 agonist 17.4 (no result: DAX1 inh-1, FXN GAA850 act)
Cc1ccc(Cl)c2c1=NC(=O)C=2c1[nH]c(=S)[nH]c1O	none
CN(CCc1ccccc1)C(=O)c1ccc(NC(=O)Cc2cccc(NC(=O)C3CCN(C(=O)c4ccccc4)CC3)c2)cc1	none
O=C(O)C1CCN(C(=O)COc2ccc3c(c2)oc(=O)c2ccccc23)CC1	none
CCCNC(=O)C1(C)CCN(C(=O)c2cccc(Cl)c2)C1 (stereo unspecified)	none (no result: DAX1 inh-1)
CCCN(CCC)S(=O)(=O)c1ccc(C(=O)NCc2n[nH]c(=S)n2-c2ccc(Cl)c(Cl)c2)cc1	DAX1 inh-1 5.2
COc1ccc(NC(=O)c2cc(C(C)C)on2)cc1OC	DAX1 inh-1 5.0
CCc1c(-c2ccccc2)ncn1CCc1ccccc1OC	none (no result: DAX1 inh-1, FXN GAA850 act)
NS(=O)(=O)c1ccc(CCNC(=S)NC2CCCC2)cc1	none
O=C(c1ccccn1)C1CCCN(Cc2nc(Cc3cccc(F)c3)no2)C1 (stereo unspecified)	DAX1 inh-1 4.4
CC(=O)N1C[C@H]2CON(C)[C@H]2C[C@H]1c1ccccc1Br	ssDAF12 agonist 1.1
O=C(N/N=C1\CCc2ccccc21)c1ccccc1O	hcDAF12 agonist 6.1, DAX1 inh-2 4.4
COc1ccc(S[C@]2(C(=O)N3CCCC3)CC(=O)N(c3ccc4c(ccn4C)c3)[C@@H]2c2ccc(OC)cc2)cc1	none (no result: DAX1 inh-1, FXN GAA850 act)
C#CCC(NC(=O)c1ccc(C(F)(F)F)cc1)C(=O)NCCC (stereo unspecified)	none
O=C(O)CCNC(=O)OCC1c2ccccc2-c2ccccc21	none
Cc1ccc(-n2c(SCC(=O)Nc3ccc(OCc4ccccc4)cc3)nnc2-c2ccccc2)cc1	none (no result: DAX1 inh-1, FXN GAA850 act)
CC(C)C[C@H]1CNC(=O)C(=O)N1C[C@@H]1CCCN1C[C@H](Cc1ccccc1)N1C[C@H](CC(C)C)N(CC2CCCCC2)C(=O)C1=O	none (no result: DAX1 inh-1, FXN GAA850 act)
CCCCCNC(=O)C(c1cccc2ccccc12)n1c(=O)c(-c2cc3ccccc3[nH]2)nc2ccccc21 (stereo unspecified)	none (no result: DAX1 inh-1, FXN GAA850 act)
CN1CCN(S(=O)(=O)c2cccc(C(=O)N(Cc3nnc(-c4ccccc4Cl)o3)C3CC3)c2)CC1	none
CCN(CC)S(=O)(=O)c1ccc(C)c(NC(=O)COC(=O)CN2C(=O)NC(C)(C)C2=O)c1	ssDAF12 agonist 0.9
Cc1ccc2nc(CCc3ccc(N)cc3)[nH]c2c1	hgDAF12 agonist 11
Cc1cnc(C(=O)OCC(=O)N2CCC(C)CC2)cn1	none
Nc1nc(-c2ccccc2)c(N=Nc2ccc(Cl)cc2)s1	ssDAF12 agonist 1.2
O=c1c(/C=N/Nc2ccccc2)c(Sc2nnnn2-c2ccccc2)nc2ccccn12	hcDAF12 agonist 6.3, hgDAF12 agonist 12
COC(=O)[C@]12C[C@H](CC(=O)N3CCSCC3)C(=O)N(CCc3ccc(OC)c(OC)c3)C1=C[C@H](C1CCCC1)O[C@@H]2C	none (no result: DAX1 inh-1, FXN GAA850 act)
CCN1CCN(c2cc(C)c3cc(NC(=O)c4ccc5c(c4)OCO5)ccc3n2)CC1	none
CCCC(=O)NC(=S)c1c(C)n(C)n(-c2ccccc2)c1=O	hcDAF12 agonist 5.8
COCCNC[C@@]12CO[C@H](c3ccc(Cl)cc3)N1[C@@H](c1ccc(Cl)cc1)SC2	none (no result: DAX1 inh-1, FXN GAA850 act, DAX1 inh-2)
Cc1ccc(CN[C@@H]2CC[C@@]34CCCN3C(=O)CCC[C@H]4C2)o1	none (no result: DAX1 inh-1, FXN GAA850 act, DAX1 inh-2)
COc1ccc(-c2nc(SC(C)C(=O)NC3CC3)n[nH]2)cc1 (stereo unspecified)	DAX1 inh-1 4.5
CSc1nnc(N2C(=O)C(O)=C(C(=O)c3ccc(C)o3)C2c2ccc(C)cc2)s1 (stereo unspecified)	hgDAF12 agonist 11
CSCC[C@H](NC(=O)c1cc([N+](=O)[O-])ccc1Cl)c1nc2ccccc2[nH]1	hcDAF12 agonist 5.9
CCCCc1nc2cc(C(=O)N3CCCC3)ccc2o1	DAX1 inh-2 4.0
CC1=C(C(=O)OCC2CCCO2)C(c2coc3ccc(Cl)cc3c2=O)C2=C(CCCC2=O)N1 (stereo unspecified)	DAX1 inh-1 8.9
CCOc1ccc(S(=O)(=O)Nc2cccc(C(=O)NCC(c3ccc(OC)cc3)N3CCOCC3)c2)cc1 (stereo unspecified)	none
CCCNC(=O)C1CC(=O)N(c2ccc(OCc3ccc(F)cc3)cc2)C1 (stereo unspecified)	hcDAF12 agonist 5.9, hgDAF12 agonist 13
